Shown are actives, neighbours in structure and some others; about 9.4% of the full set was active somewhere.
AMA1 RON2 block – disrupts binding of P. falciparum AMA1 to RON2. Potency, µM (series often up to 58.2 µM), most hits filed as inhibitors. AlphaScreen AMA1-biotinylated RON2 peptide binding. AID 720542. 360,000 tested, 0.2% active; further: nearly all actives have a fitted effect of over 45% in size
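AMA1 (3D7) with his tag at 25 nM final met compounds first, then biotinylated RON2 peptide at 25 nM; detection used donor plus acceptor beads, 10 µg/mL apiece, read by AlphaScreen after 30 min at room temperature.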
SARS PLP yeast – blocks SARS-CoV papain-like protease in a yeast assay | AID 485353 | Potency, µM (highest dose often 32.9 µM), most hits filed as activators | 330,000 tested, 0.19% active | S. cerevisiae expressing SARS-CoV PLpro, growth rescue; calls by dose curve; further: nearly all actives have a fitted effect of over 55% in size
Pf growth 48h – P. falciparum growth inhibition at 48 hours (one generation) | P. falciparum luciferase growth in erythrocytes, 48 h | Potency, µM (titrated, usually from 28.7 µM), hits mostly inhibitors | 310,000 tested, 5.9% active | AID 504832
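Read-out is firefly luciferase luminescence from an integrated reporter in P. falciparum, so falling signal marks reduced parasite growth. Infected erythrocytes were at 2% hematocrit and 0.1% parasitemia (final) in Albumax-supplemented RPMI 1640.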
Pf growth 96h – P. falciparum growth inhibition at 96 hour, primary screen for plastid delayed-death inhibitors. Potency, µM (doses to about 28.7 µM), actives largely listed as inhibitors. AID 504834. 320,000 tested, 6.9% active. P. falciparum luciferase reporter growth, 96 h
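Erythrocytes infected with luciferase-expressing P. falciparum were dispensed at 2% hematocrit and 0.05% parasitemia (final), then incubated with compounds 96 hours at 37 C in 5% CO2. Luminescence after detection reagent addition reported growth.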
Large screens that a line does not name were inactive. Unless noted, the call rests on the fitted dose curve; in most records, active means well fitted curve in the direction sought with a large enough effect; inconclusive means small, poorly fitted or top-dose-only effect, or another doubt; inactive means no such curve, though single readings can be large; an effect the other way counts as inactive or inconclusive.

CC(C)(C)c1ccc(S(=O)(=O)NC(=O)C2(C)CCN2C(=O)Cc2cc(F)ccc2F)cc1 (stereo not drawn)	none (no result: SARS PLP yeast, Pf growth 48h, Pf growth 96h)
O=C(NCC(c1cccnc1)N1CCN(c2ccc(F)cc2)CC1)OCc1ccccc1 (stereo not drawn)	none (no result: Pf growth 48h)
O=[N+]([O-])c1ccc(N/N=C2\CC3CC=CC23)c([N+](=O)[O-])c1 (stereo not drawn)	AMA1 RON2 block 14µM
Cc1ccc(NC(=O)CCc2nc3ccccc3s2)c(O)c1	none
Cc1ccccc1OCc1nc2ccccc2c(=O)n1/N=C/c1cn[nH]c1-c1ccc(Br)cc1	Pf growth 48h inconclusive, Pf growth 96h 5.2µM
Cc1cccc(NC(=O)C(=O)NCCc2c[nH]c3ccccc23)c1C	none
COc1ccc(-n2c(Cc3cccn3C)nnc2SCC(=O)N2CCC(C)CC2)cc1	Pf growth 48h inconclusive, Pf growth 96h 0.37µM
CCc1ccc(NC(=O)CSc2nnc(Cc3cccn3C)n2-c2ccc(OC)cc2)cc1	Pf growth 48h inconclusive, Pf growth 96h 8.28µM
COCCNC(=O)CN(C(=O)CCC(=O)Nc1cc(C)on1)c1ccccc1C	none
S=C(Nc1ccc(Cl)c(Cl)c1)NC1CCN(Cc2ccccc2)CC1	Pf growth 48h 4.1µM, Pf growth 96h inconclusive
CCOC(=O)N/N=C/c1c(C)nn(-c2ccccc2Cl)c1Cl	Pf growth 48h inconclusive, Pf growth 96h 10.4µM
CCOC(=O)c1c(C2CCN(C(=O)OCC)CC2)nc2ccccn12	Pf growth 96h 5.22µM (no result: Pf growth 48h)
O=S(=O)(c1cccc(S(=O)(=O)N2CCN(c3ncccn3)CC2)c1)N1CCOCC1	Pf growth 96h 12µM
C=CCN1C(=O)c2ccc(C(=O)N(C)Cc3ccc(C)o3)cc2C1=O	none
CC(C)(C)c1ccc(C(=O)NCC(=O)OCc2ccc([N+](=O)[O-])cc2)cc1	Pf growth 96h 0.52µM
N#Cc1ccc(C(=O)Nc2cc(S(=O)(=O)N3CCOCC3)ccc2N2CCCC2)cc1	none (no result: Pf growth 48h, Pf growth 96h)
COc1ccccc1N1CCN(Cc2cccc(OC)c2OC)CC1	none (no result: Pf growth 96h)
O=C(CCCN1CCC(O)(c2cccc(C(F)(F)F)c2)CC1)c1ccc(F)cc1	Pf growth 48h 8.28µM, Pf growth 96h 5.86µM (no result: SARS PLP yeast)
O=C(Nc1ccccc1)Nc1nc(-c2ccc(F)c(F)c2)cs1	Pf growth 48h 12µM, Pf growth 96h 13µM
CCOc1ccc(N=Cc2c(C)[nH]n(-c3nc4ccccc4[nH]3)c2=O)cc1	none
CCOCCCn1c(=S)[nH]c2cc(C(=O)N3CCN(C4CCCCC4)CC3)ccc2c1=O	Pf growth 96h 5.2µM
COc1ccc(C2N(C(C)=O)CCCN2S(=O)(=O)c2ccc(C)cc2)cc1 (stereo not drawn)	Pf growth 48h inconclusive
Cc1c(C(=O)N(Cc2ccc(N(C)C)cc2)CC2CCCO2)oc2ccccc12 (stereo not drawn)	AMA1 RON2 block inconclusive, Pf growth 96h 4.1µM
CCOC(=O)CSc1nc2c(sc(=S)n2Cc2ccco2)c(=O)n1-c1ccc(F)cc1	Pf growth 48h 10µM
COc1ccc(CNC(=O)C(c2cccs2)N(Cc2ccco2)C(=O)Cc2cccs2)cc1 (stereo not drawn)	Pf growth 48h 13µM
O=C1OC2(c3ccccc31)c1cc(I)c(O)c(I)c1Oc1c2cc(I)c(O)c1I	Pf growth 48h 13.1µM, Pf growth 96h 8.28µM (no result: AMA1 RON2 block)
Cn1c(=O)c(C(=O)Nc2cnccn2)c(O)c2ccccc21	Pf growth 96h inconclusive (no result: AMA1 RON2 block)
COc1ccc(C(=O)NC(=S)N2CCCC2)cc1	Pf growth 96h 13µM
Cc1ccc(NC(=O)CCNC(=O)c2ccccc2Cl)cc1S(=O)(=O)N1CCCCCC1	Pf growth 48h inconclusive, Pf growth 96h inconclusive
O=C(NCCc1c[nH]c2ccccc12)OCCSS(=O)(=O)O	Pf growth 96h 12µM
CC(NC(=O)[C@H](C)NC(=O)c1ccco1)c1ccc(S(N)(=O)=O)cc1 (stereo partly drawn)	none
CCCCCC(=O)Nc1cc(S(=O)(=O)N2CCCCC2)ccc1N1CCOCC1	Pf growth 48h 13.1µM, Pf growth 96h inconclusive
COc1cc(CN2CCCC(N3CCN(c4ccccc4C)CC3)C2)ccc1O (stereo not drawn)	Pf growth 48h 8.3µM
COc1ccccc1NC(=O)CNC(=O)Cn1c(C)cc2ccccc2c1=O	none
CCOC(=O)C1Nc2ccc(C)cc2C2C=CCC12 (stereo not drawn)	none (no result: SARS PLP yeast, Pf growth 48h, Pf growth 96h)
C=C[C@@H]1CN2CC[C@H]1C[C@H]2[C@H](O)c1ccnc2ccccc12	Pf growth 48h 0.135µM, Pf growth 96h 0.0536µM (no result: AMA1 RON2 block, SARS PLP yeast)
COc1nc(N=C(N)N)nc2ccc(C)cc12	Pf growth 48h 2.6µM, Pf growth 96h inconclusive (no result: AMA1 RON2 block)
COc1ccc(CN2CCC(n3nccc3NC(=O)C3CC3)CC2)c(Cl)c1OC	none
COc1ccc(-n2c(Cc3cccn3C)nnc2SCC(=O)Nc2ccccc2)cc1	Pf growth 48h 11.7µM, Pf growth 96h inconclusive
CCC(=O)NC(c1cccs1)c1cc(Cl)c2cccnc2c1O (stereo not drawn)	none
O=C(CSc1nnc(CNc2cccc(C(F)(F)F)c2)n1Cc1ccco1)NCc1ccco1	none
CN(C)[C@@H]1C(=O)C(C(N)=O)=C(O)[C@@]2(O)C(=O)C3=C(O)c4c(O)ccc(Cl)c4[C@@](C)(O)[C@H]3C[C@@H]12	Pf growth 48h inconclusive
COc1ccc(-c2csc(NC(=O)CSCc3c(C)noc3C)n2)cc1OC	Pf growth 48h inconclusive, Pf growth 96h inconclusive
Cc1cccc(C)c1NC(=O)C(=O)NCCc1c[nH]c2ccccc12	Pf growth 48h 5.2µM, Pf growth 96h inconclusive
Cc1cccc(OCCOCCN2CCNCC2)c1C	none
COc1ccccc1/C=C/C(=C1/C(=O)N(c2ccccc2)N=C1C)c1ccc(C)cc1	Pf growth 96h 12µM
CCCS(=O)(=O)C(=C(Nc1ccccc1)Nc1ccccc1)S(=O)(=O)CCC	Pf growth 48h inconclusive (no result: Pf growth 96h)
CCCS(=O)(=O)c1ccc(COC(=O)Cc2ccc([N+](=O)[O-])cc2)cc1	Pf growth 96h 2.9µM
Cc1cccc(NC(=O)c2n[nH]c([N+](=O)[O-])c2Br)c1C	Pf growth 96h inconclusive
O=C(Nc1cccc2ccccc12)/C(=C/c1cccc([N+](=O)[O-])c1)NC(=O)c1cccs1	Pf growth 96h inconclusive
Cc1cc(N2CCN(C(=O)c3ccco3)CC2)n2nc(C)c(-c3ccccc3)c2n1	Pf growth 48h 12µM
Cc1nc(NCC2CCCO2)c2oc3ccccc3c2n1 (stereo not drawn)	none (no result: Pf growth 48h)
COC(=O)CN1C(c2ccc(OC)cc2)=Nc2ccc(Cl)cc2C1c1ccccc1 (stereo not drawn)	Pf growth 48h 14.7µM, Pf growth 96h 10.4µM
CCOc1ccc(-c2nnn(CCC(=O)O)n2)cc1OC	none (no result: Pf growth 96h)
Cc1ccnc(NS(=O)(=O)c2ccc(NC(=O)CCOc3ccccc3)cc2)n1	none
CCOc1cc(-c2c(C#N)c(N)nc3c2CCCC3C)ccc1O (stereo not drawn)	Pf growth 96h 2.9µM
